# Assay outcomes: PubChem BioAssay, National Center for Advancing Translational Sciences (NCATS)
# BAZ2B block = qHTS Assay for Inhibitors of BAZ2B; hit rate 4.4% among 360,000; AID 504333, 2011; Potency, µM (series often up to 114 µM), inactives show top-dose activity change, negative = inhibition, usual class: inhibitors; AlphaScreen BAZ2B-H3K14Ac peptide displacement; note: potency is the fitted concentration of half-maximal effect; % is set by controls: 0 for no effect and ±100 for the full control effect; nearly all actives have a fitted effect of over 60% in size
#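 In this displacement format the biotinylated H3(5-23) peptide acetylated at Lys14 serves as ligand at 50 nM, with BAZ2B at 50 nM in PBS pH 7.4 containing 0.01% Tween-20. Donor and acceptor beads are 10 ug/mL final.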
# G9a inh = qHTS Assay for Inhibitors of Histone Lysine Methyltransferase G9a; Histone-lysine N-methyltransferase EHMT2 (Homo sapiens), Q96KQ7; G9a H3K9 monomethylation, AlphaScreen, 2 h; Potency, µM (titrated, usually from 102 µM), for the others: at the top dose activity, negative = inhibition, most hits filed as inhibitors; hit rate 8.8% among 350,000; AID 504332, 2011; note: potency is the fitted concentration of half-maximal effect; % is set by controls: 0 for no effect and ±100 for the full control effect; nearly all actives have a fitted effect of over 75% in size
# Target sequence (Q96KQ7 913-1193 limits assumed): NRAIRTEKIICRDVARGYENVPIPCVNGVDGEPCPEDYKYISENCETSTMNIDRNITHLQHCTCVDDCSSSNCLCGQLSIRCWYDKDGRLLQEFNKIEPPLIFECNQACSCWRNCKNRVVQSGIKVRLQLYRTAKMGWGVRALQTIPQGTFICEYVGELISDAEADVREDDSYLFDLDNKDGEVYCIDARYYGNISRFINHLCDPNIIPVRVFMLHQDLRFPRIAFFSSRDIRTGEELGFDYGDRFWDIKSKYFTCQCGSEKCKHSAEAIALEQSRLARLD
#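 Chemiluminescent proximity detection of H3K9 monomethylation, read after 10 min bead incubation in the dark. Reaction: 20 nM G9a, 500 nM biotin-H3K9 peptide, 20 uM SAM cofactor, 2 h, room temperature, following 15 min enzyme-compound preincubation.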
# HP1b binding inh = HTS for Inhibitors of HP1-beta Chromodomain Interactions with Methylated Histone Tails | AID 540317, 2011 | AlphaScreen HP1-beta / biotin-H3K9me3 peptide binding | hit rate 0.56% among 390,000 | Potency, µM (doses to about 114 µM), without a hit: top-dose activity change, negative = inhibition, most hits filed as inhibitors; note: potency is the fitted concentration of half-maximal effect; nearly all actives have a fitted effect of over 70% in size
# Target sequence (P83916 whole entry, looked up): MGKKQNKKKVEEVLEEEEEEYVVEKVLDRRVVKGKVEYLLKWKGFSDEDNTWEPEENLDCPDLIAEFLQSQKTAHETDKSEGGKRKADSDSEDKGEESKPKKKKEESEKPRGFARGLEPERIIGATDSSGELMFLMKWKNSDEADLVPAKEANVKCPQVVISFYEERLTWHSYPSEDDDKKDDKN
#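 HP1-beta protein (50 nM final) preincubated 30 min at room temperature with biotinylated H3(1-18)K9me3 peptide (50 nM) in PBS pH 7.4, 0.01% Tween-20, then compound added for 30 min. AlphaScreen streptavidin donor/nickel chelate acceptor beads (10 ug/mL final), 30 min dark, luminescence read.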
# PLK1 PBD block = qHTS for Inhibitors of PLK1-PDB (polo-like kinase 1 - polo-box domain): Primary Screen; hit rate 2.8% among 360,000; Serine/threonine-protein kinase PLK1 (Homo sapiens), P53350; Plk1 PBD binding of FITC phosphopeptide, fluorescence polarization; Potency, µM, for inactives: max response, negative = inhibition, usual class: inhibitors; note: potency is the fitted concentration of half-maximal effect; series mostly up to about 57 µM; % is set by controls: 0 for no effect and ±100 for the full control effect; nearly all actives have a fitted effect of over 65% in size
# JMJD2A Tudor = qHTS Assay for Inhibitors of JMJD2A-Tudor Domain; Lysine-specific demethylase 4A (Homo sapiens), O75164; AlphaScreen JMJD2A-Tudor / H3K4me3 peptide binding; Potency, µM (series often up to 114 µM), for the others: at the top dose activity change, negative = inhibition, actives largely listed as inhibitors; hit rate 4.4% among 390,000; note: potency is the fitted concentration of half-maximal effect; % is set by controls: 0 for no effect and ±100 for the full control effect; nearly all actives have a fitted effect of over 50% in size
# PI5P4Ka inh = qHTS for Inhibitors of phosphatidylinositol 5-phosphate 4-kinase (PI5P4K) | Phosphatidylinositol 5-phosphate 4-kinase type-2 alpha (Homo sapiens), P48426 | PI5P4Kalpha enzyme, ADP-Glo luminescence, 60 min; stronger effect = lower value | max response, % | hit rate 1.2% among 330,000 | AID 652105, 2013; active = max response of -50% or lower; inconclusive = between -30% and -50%; inactive = -30% or higher; note: value at the top dose of about 77 µM; % is set by controls: 0 for no effect and ±100 for the full control effect
#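 Enzyme plus substrate dispensed, test compounds pinned in, then ATP (5 microM final) added. After 60 min at RT, ADP-Glo reagent 1 for 45 min and reagent 2 for 30 min preceded luminescence imaging.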
# * = called active by the depositor; ? = inconclusive; / = no result given; [ ] = dose if it differs, or a comment. In the library only some 12% were active in any assay of this set; here they are far more common. Unless noted, calls come from the whole dose curve; as a rule, active = well fitted curve in the direction sought with a large enough effect; inconclusive = small, poorly fitted or top-dose-only effect, or another doubt; inactive = no such curve, though single readings can be large; an effect the other way counts as inactive or inconclusive.
SMILES,BAZ2B block,G9a inh,HP1b binding inh,PLK1 PBD block,JMJD2A Tudor,PI5P4Ka inh
C#CCOCCOCCOCCNc1nc(N2CCN(C(=O)CCCCCCCCCCNC(=O)[C@@H](CCSC)n3cc(CCO)nn3)CC2)nc(N2CCN(C(=O)CCCCCCCCCCNC(=O)[C@H](CCC(=O)O)n3cc(CCCCCN)nn3)CC2)n1,-12%,-11%[2.33 µM],7%,-2%,-36%,-16
Cc1ccc(NCc2ccccc2OCc2ccccc2F)cc1,?,?,-25%,-6%,?,21
CCN(CC)c1ccc(NC(=O)c2ccccn2)cc1S(=O)(=O)Nc1ccccc1OC,?,2.5µM*,?,6.7µM*,56µM*,?
O=C1SC(Nc2ccc(Cl)cc2)C(=O)N1Cc1ccccc1 (configuration not stated),15%,-43%[59 µM],75%,/,8%,/
COc1ccccc1C(=O)NCC(=O)OCC(=O)c1cccc2ccccc12,-4%,-5%,7%[57 µM],2%,-8%[57.1 µM],-6
COCC(C)NC(=O)C1CC(=O)N(CCc2ccc(F)cc2)C1 (configuration not stated),/,/,/,-7%,/,-5
COc1ccc(-c2csc(NC(=O)CSCC(=O)Nc3cc(C)on3)n2)cc1OC,-6%,40µM*,-9%,?,-22%,0
O=C(CCS(=O)(=O)c1ccc(Br)cc1)NC1CCCC1,50µM*,45µM*,-28%,?,50µM*,/
Cc1nc(S/C(=C/c2ccc(-c3cc(Cl)ccc3C)o2)C(=O)O)n[nH]1,-33%,/,13%,?,45µM*,-1
COc1ccccc1NC(=O)CCc1nc2ccccc2s1,-12%,1%,1%,21µM*,20µM*,-8
CCOC(=O)CSc1nc2ccc(NC(=O)c3ccc(F)cc3)cc2s1,?,-34%[59 µM],39%,/,-6%,/
CCCN1Cc2cccc(C(=O)Nc3ccc4c(c3)OCO4)c2C1=O,?,11%[12.7 µM],-6%,-2%,-14%,-2
Cc1ccc(-c2ccc(SCC(=O)c3ccccc3)nn2)cc1,-1%,35µM*,19%,-13%,13%,-9
O=C(Nc1ccc(Cl)cc1)Nc1cc(S(=O)(=O)N2CCOCC2)ccc1N1CCCC1,-33%,40µM*,3%,-11%,-33%,0
CCOc1ccc(NC(=O)Cn2nc(CC)n3c(cc4sccc43)c2=O)cc1,-5%,-20%[59 µM],24%,/,-4%,/
Cc1[nH]n(-c2ccccc2)c(=O)c1-c1ccc(Cl)cc1,-6%,14µM*,-14%,27µM*,79µM*,-8
Cc1cccnc1NC(=O)c1ccc(Cl)c(S(=O)(=O)N2CCCCCC2)c1,-3%,15%,35%,-11%,-7%,1
Fc1ccc(Nc2ncnc3ccccc23)cc1,-33%,56µM*,34%,7%,-6%,-4
CCCCCCCCCCCCCCCC[n+]1ccc(C(N)=O)cc1,-28%,-13%[59 µM],?,-8%,?,-29
CC(C)OC(=O)CC1C(=O)NCCN1C(=S)NC(=O)CCc1ccccc1 (configuration not stated),-1%,?,48%,-5%,-7%,0
Cc1ccc(N2C(=O)C3C4C=CC(CNC(=S)N5CCN(c6ccccn6)CC5)(O4)C3C2=O)cc1 (configuration not stated),-1%,2.2µM*,?,-16%,?,-20
CCN(C1CCCCC1)S(=O)(=O)c1cc2c3c(c1)CCN3C(=O)CC2,10%,-10%,21%,-19%,-10%,2
Cc1cc(=O)[nH]c(SCC(=O)Nc2nc3ccccc3s2)n1,?,32µM*,28%,?,-23%,-13
COc1cccc(S(=O)(=O)N(C)C[C@@H]2OCc3cnnn3CCCC(=O)N([C@@H](C)CO)C[C@@H]2C)c1,/,/,/,-18%,/,4
